# According to PubChem BioAssay (EPA / NIEHS):
# The source made the active and inactive calls. Rule for the calls: active = hit-call score of the fitted dose curve at least 0.9, where 1 is the maximum; inactive = score below 0.9.
# Read-out: CYP2C9 (gene 1559)
# Assay: LTEA_HepaRG_CYP2C9: Life Technologies and Expression Analysis (LTEA) Assay for CYP2C9 using HepaRG (AID 2283484)
# Conditions: mRNA level, 48 h; actives raise or lower the signal
# Protocol: LTEA_HepaRG is a cell based, multiplexed-readout assay that uses HepaRG, a human liver cell line, with measurements taken at 48 hours after chemical dosing on a 96-well plate.LTEA_HepaRG_CYP2C9 is one of 102 assay component(s) measured in the LTEA HepaRG cell culture assay. It is a marker of NR mediated metabolism.Data from the assay component LTEA_HepaRG_CYP2C9 was analyzed into 1 endpoint. This assay endpoint, LTEA_HepaRG_CYP2C9, was analyzed with bidirectional fitting relative to DMSO as the negative control and baseline of activity. Using a type of inducible reporter, measures of mRNA induction for gain or loss-of-signal activity can be used to understand regulation of transcription factor activity. To generalize the intended target to other relatable targets, this assay endpoint is annotated to the cyp intended target family, where the subfamily is xenobiotic metabolism.
# A total of 1060 chemcials from the ToxCast library were tested in eight-point concentration-response experiments. Cell culture and cytotoxicity assays were conducted at Thermo Fisher Scientific's Custom Services facility (Madison, WI). A single lot of human HepaRG cells (Thermo Fisher Scientific, Frederick, MD) was used for the cell culture experiments. 96-well format collagen type I coated plates of human HepaRG cells were prepared using established methods. Briefly, cryopreserved HepaRG cells were thawed, plated at a density of approximately 100,000 cells/well in HepaRG Thaw, Plate, and General Purpose media (HPRG770, Thermo Fisher Scientific), and incubated for 48 hours. 0.5% DMSO was selected as vehicle control to balance the requisite need of DMSO in HepaRG cultures to maintain differentiation (for example, baseline metabolism, proportions of hepatocytes vs. cholangiocytes), while enabling further hepatic receptor pathway activation (for example, PXR and CAR) in response to chemical exposure. 48 hours after plating, the culture medium was replaced with HepaRG Serum-Free Incudtion Media. Cells were exposed to each test chemical in duplicate and maintained in CO2 incubators for another 48 hours. Chemical plates were thawed to room temperature and 200x concentrations of treatment groups were prepared. 8-point conentration-reponse curves were made with the highest exposure at 100 uM, followed by half-log dilutions, all in 0.5% DMSO. Each test plate contained variouse controls, induction positive controls (1mM phenobarbital), cytotoxicity positive controls ([…] aflatoxin B1), vehicle controls (0.5% DMSO), and total lysis controls (0.5% DMSO). Cell morphology images were taken using an Essen IncuCyte FLR automated microscope, with six 96-well plates imaged in about 24 minutes. Images were captured and exported and JPEG files. Spent culture media was transfered to black-well plates for the LDH assay, and remaining media was sorted at -80 C for later use. Cells were treated with RLT buffer and frozen until shipped for gene expression analysis. Total RNA was isolated from the cell suspension in 75 uL of Buffer RLT (Qiagen, Germantown, MD 20874) by Quintiles/Expression Analysis (Durham, NC) using a custom isolation procedure. Total RNA from each plate well was transferred to a preamplification plate. Fluidigm's 96.96 Dynamic ArrayTM (Fluidigm, Amsterdam, the Netherlands) technology was used for gene expression analyses by quantitative reverse transcription polymerase chain reaction (qRT-PCR, performed by Quintiles/Expression Analysis, Durham, NC)89. Standard TaqManTM Assays (Applied Biosystems/ThermoFisher Scientific, Foster City, CA) were used to assess the expression of 93 genes selected based on their selectivity and sensitivity to important hepatic receptors known to be modulated by environmental chemicals; importance in human hepatocyte functionality; and hepatotoxicity. […]
SMILES,AC50,outcome
CCc1nn(C2CCCCC2)c2cc(C3(C#N)CCC(C(=O)O)CC3)ccc12 (stereo not given),63.4 µM (active),
COCC(C)OCC(C)O (stereo not given),,inactive
CN1CCN(c2ccccc2/C=C2\SCCN(c3ccc(Cl)c(Cl)c3)C2=O)CC1,,inactive
Oc1cc2ccccc2c2ccccc12,,inactive
CCC(C)(C)C1CCC(O)CC1 (stereo not given),,inactive
CC(C)(C)CC(C)(C)c1ccc(O)c(-n2nc3ccccc3n2)c1,,inactive
CC(C)CCCCCCOC(=O)CCCCC(=O)OCCCCCCC(C)C,,inactive
O=C(O)c1ccccc1C(c1ccc(O)cc1)c1ccc(O)cc1,,inactive
O=C(OCCOCCOC(=O)c1ccccc1)c1ccccc1,,inactive
CC[C@H](C)[C@@H](C(=O)O)n1sc2ccccc2c1=O,,inactive
CCC(=C(c1ccc(O)cc1)c1ccc(OCCN(C)C)cc1)c1ccccc1,,inactive
COC(=O)CCCCC(=O)OC,,inactive
CCCCCCCCC(=O)O,,inactive
CCCCCCCCCCCCc1ccccc1S(=O)(=O)O,83.3 µM (active),
CCCCC(CC)COC(=O)CCCCC(=O)OCC(CC)CCCC (stereo not given),,inactive
c1ccc2c(c1)Cc1ccccc1-2,,inactive
CC1=C(/C=C/C(C)=C/C=C/C(C)=C/C(=O)O)C(C)(C)CCC1,,inactive
COCC(C)O (stereo not given),,inactive
Cc1oc(-c2ccccc2)nc1CCOc1ccc(C[C@H](Nc2ccccc2C(=O)c2ccccc2)C(=O)O)cc1,22.5 µM (active),
N#C[C@@H]1CC(F)(F)CN1C(=O)CNC1CC2CCC(C1)N2c1ncccn1 (stereo not given in full),,inactive

SMILES,AC50,outcome
CC[C@H](c1ccc(O)cc1)[C@@H](CC)c1ccc(O)cc1,,inactive
ClC1=C(Cl)C(Cl)(Cl)C(Cl)=C1Cl,,inactive
CC(O)CO (stereo not given),,inactive
NC(=O)N1C(=O)C(C(=O)c2cc(Cl)cs2)c2cc(F)c(Cl)cc21 (stereo not given),22.4 µM (active),
CCc1ccc(CCOc2ccc(CC3SC(=O)NC3=O)cc2)nc1 (stereo not given),77.6 µM (active),
CC(C)(C)c1cccc(C(C)(C)C)c1O,,inactive
Cc1cc(CCN2CCN(c3nsc4ccccc34)CC2)cc2c1NC(=O)CC2(C)C,80.3 µM (active),
c1ccc2c(c1)ccc1ccccc12,6.12 µM (active),
CC(C)(C)c1cc(C(C)(C)C)c(O)c(C(C)(C)C)c1,,inactive
NC(=O)N(O)[C@@H]1C=C[C@H](Oc2cccc(Oc3ccc(F)cc3)c2)C1,58.8 µM (active),
O=C(O)Cc1cc(I)c(Oc2cc(I)c(O)c(I)c2)c(I)c1,53.8 µM (active),
O=c1c(-c2ccc(O)cc2)coc2cc(O)ccc12,,inactive
CCCOc1sc(C(=O)N2CCC(c3cc(CN)ccc3F)CC2)c(C)c1Br,,inactive
CCCOC(=O)c1ccc(O)cc1,,inactive
COc1ccc([N+](=O)[O-])cc1N,,inactive
CCCCCCC(=O)O,,inactive
C[C@@H]1C[C@H]2[C@@H]3CCC4=CC(=O)C=C[C@]4(C)[C@@]3(F)[C@@H](O)C[C@]2(C)[C@@]1(O)C(=O)COP(=O)(O)O,,inactive
CCN(CC)CCNc1ccc(CNC=O)c2sc3ccc(OC)cc3c(=O)c12,16.8 µM (active),
CCOC(=O)CC(O)(CC(=O)OCC)C(=O)OCC,,inactive
CCCCCCCC(=O)O,,inactive
